Results reported in PubChem BioAssay.
Active and inactive are the calls of the source.

Assays:
Albumin (Bos taurus) = Albumin (Bos taurus) (UniProt P02769); assay: compounds binding labelled BSA control protein – biochemical, small-molecule microarray, Alexa647 label, 635/667 nm fluorescence, artefact control for SMM control protein annotation, profiling panel (AID 1118); details: BSA-A647 binding, fluorescence 635 nm, higher = more signal;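 further: score merges 667 nm emission intensity and signal-to-noise per printed compound spot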
Sequence of Albumin (Bos taurus) (P02769 whole entry, looked up): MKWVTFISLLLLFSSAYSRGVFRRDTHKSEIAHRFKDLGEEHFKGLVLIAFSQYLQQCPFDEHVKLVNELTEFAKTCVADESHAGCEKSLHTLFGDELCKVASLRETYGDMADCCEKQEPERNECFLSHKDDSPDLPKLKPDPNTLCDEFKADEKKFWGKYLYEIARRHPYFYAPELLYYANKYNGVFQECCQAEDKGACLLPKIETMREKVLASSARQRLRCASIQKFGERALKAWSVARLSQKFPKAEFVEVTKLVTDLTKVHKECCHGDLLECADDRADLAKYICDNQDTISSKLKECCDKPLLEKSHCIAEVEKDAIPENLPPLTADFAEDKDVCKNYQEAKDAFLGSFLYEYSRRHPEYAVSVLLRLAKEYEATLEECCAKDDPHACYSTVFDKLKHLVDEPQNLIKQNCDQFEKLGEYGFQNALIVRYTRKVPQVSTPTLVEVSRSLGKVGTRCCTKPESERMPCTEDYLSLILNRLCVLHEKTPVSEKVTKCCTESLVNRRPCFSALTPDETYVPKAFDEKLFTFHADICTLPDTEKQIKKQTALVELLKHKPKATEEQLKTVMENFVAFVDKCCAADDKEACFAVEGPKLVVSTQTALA

[1] = probe aXIP binding to arrayed compounds – biochemical, NeuroSMM set, 635/667 nm fluorescence, primary screen (AID 1119); details: small-molecule microarray, higher = more signal, called active from +8 up or from −8 down;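 further: probe is the protein aXip251-270 applied at 1 µg/mL to compound-printed slides; binding of probe to printed compounds measured as 667 nm fluorescence plus signal to noise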
[2] = probe aNOTCH3 binding on compound microarray – biochemical, small-molecule microarray, 635/667 nm fluorescence, primary screen (AID 1120); details: higher = more signal;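 further: probe is a biotin-tagged antibody raised against NOTCH3 rather than NOTCH3 protein; score merges spot fluorescence near 667 nm with spot signal to noise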
[3] = probe aNOTCH2 binding on compound microarray – biochemical, small-molecule microarray, 635/667 nm fluorescence, primary screen (AID 1121); details: higher = more signal;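 further: score merges feature fluorescence read at 667 nm with its signal to noise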
[4] = biological target: Carbonic anhydrase 2 (Homo sapiens) (UniProt P00918); assay: compounds binding carbonic anhydrase 2 – biochemical, small-molecule microarray, Alexa647-labelled CAII, profiling panel (AID 1122); details: CAII-A647 binding fluorescence, higher = more signal
[5] = COS7 lysate on small-molecule microarray, probe aHis, 635 nm (AID 1123); details: COS7 cell lysate, fluorescence, higher = more signal;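 further: z-score combines 667nm fluorescence intensity with signal-to-noise per printed compound spot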
[6] = probe aLAP1 signal on lysate-treated microarray – cell lysate, small-molecule microarray, COS7 lysate, primary screen (AID 1124); details: probe aLAP1, fluorescence, higher = more signal;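 further: lysate comes from COS7 cells expressing LAP1 and is applied at 0.3 µg/mL; score merges spot fluorescence near 667 nm with signal-to-noise over triplicate slides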
Sam68 (KHDRBS1) = assay: compounds binding KHDRBS1 protein – biochemical, small-molecule microarray, 635 nm fluorescence, primary screen (AID 1125); details: higher = more signal;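 further: score merges 667 nm channel intensity with signal to noise over triplicate slides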
[7] = test system: Chordin-like protein 2 (CHRDL2); assay: compounds binding chordin-like 2 – biochemical, small-molecule microarray, 635 nm fluorescence, primary screen (AID 1126); details: fluorescence 635 nm, higher = more signal;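 further: printed compound slides probed with Chrdl2 protein at 4 µg/mL for 1 h at 4 C; score merges 667 nm emission intensity with signal to noise over three replicate slides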
[8] = biological target: Concanavalin-A (Canavalia ensiformis) (UniProt P02866); assay: compounds binding concanavalin A lectin – biochemical, small-molecule microarray, Alexa647 label, 635 nm, artefact control for SMM control protein annotation, primary screen (AID 1127); details: ConA-A647 binding fluorescence, higher = more signal;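 further: z combines 667 nm emission intensity with signal-to-noise across three replicate slides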
Sequence of Concanavalin-A (Canavalia ensiformis) (P02866 whole entry, looked up): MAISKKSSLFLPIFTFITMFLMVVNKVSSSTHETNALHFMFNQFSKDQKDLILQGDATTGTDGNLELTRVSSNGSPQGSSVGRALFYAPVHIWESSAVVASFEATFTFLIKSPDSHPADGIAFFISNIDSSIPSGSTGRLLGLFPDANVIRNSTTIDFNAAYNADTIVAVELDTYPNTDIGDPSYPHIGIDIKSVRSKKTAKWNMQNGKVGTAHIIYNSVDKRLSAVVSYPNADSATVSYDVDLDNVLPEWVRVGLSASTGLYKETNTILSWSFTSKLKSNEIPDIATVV

[9] = compounds binding Alexa647 anti-His antibody – biochemical, small-molecule microarray, 635 nm fluorescence, artefact control for SMM control protein annotation, primary screen (AID 1128); details: higher = more signal;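 further: score merges feature fluorescence with signal-to-noise for each printed compound spot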
[10] = test system: Human papillomavirus type 1a E7 protein (residues 1-88); assay: HPV1a E7 small-molecule binders, primary screen, biochemical, small-molecule microarray, residues 1-88, 635 nm (AID 1129); details: small-molecule microarray binding, fluorescence 635 nm; higher = more signal
[11] = biological target: Focal adhesion kinase 1 (Homo sapiens) (UniProt Q05397); assay: PTK2 protein binding on printed compound slides – biochemical, small-molecule microarray, 635/667 nm fluorescence, BSA, DTT, primary screen (AID 1130); details: 635 nm fluorescence, higher = more signal;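 further: composite of spot emission at 667 nm and signal to noise over triplicate slides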
Sequence of Focal adhesion kinase 1 (Homo sapiens) (Q05397 whole entry, looked up): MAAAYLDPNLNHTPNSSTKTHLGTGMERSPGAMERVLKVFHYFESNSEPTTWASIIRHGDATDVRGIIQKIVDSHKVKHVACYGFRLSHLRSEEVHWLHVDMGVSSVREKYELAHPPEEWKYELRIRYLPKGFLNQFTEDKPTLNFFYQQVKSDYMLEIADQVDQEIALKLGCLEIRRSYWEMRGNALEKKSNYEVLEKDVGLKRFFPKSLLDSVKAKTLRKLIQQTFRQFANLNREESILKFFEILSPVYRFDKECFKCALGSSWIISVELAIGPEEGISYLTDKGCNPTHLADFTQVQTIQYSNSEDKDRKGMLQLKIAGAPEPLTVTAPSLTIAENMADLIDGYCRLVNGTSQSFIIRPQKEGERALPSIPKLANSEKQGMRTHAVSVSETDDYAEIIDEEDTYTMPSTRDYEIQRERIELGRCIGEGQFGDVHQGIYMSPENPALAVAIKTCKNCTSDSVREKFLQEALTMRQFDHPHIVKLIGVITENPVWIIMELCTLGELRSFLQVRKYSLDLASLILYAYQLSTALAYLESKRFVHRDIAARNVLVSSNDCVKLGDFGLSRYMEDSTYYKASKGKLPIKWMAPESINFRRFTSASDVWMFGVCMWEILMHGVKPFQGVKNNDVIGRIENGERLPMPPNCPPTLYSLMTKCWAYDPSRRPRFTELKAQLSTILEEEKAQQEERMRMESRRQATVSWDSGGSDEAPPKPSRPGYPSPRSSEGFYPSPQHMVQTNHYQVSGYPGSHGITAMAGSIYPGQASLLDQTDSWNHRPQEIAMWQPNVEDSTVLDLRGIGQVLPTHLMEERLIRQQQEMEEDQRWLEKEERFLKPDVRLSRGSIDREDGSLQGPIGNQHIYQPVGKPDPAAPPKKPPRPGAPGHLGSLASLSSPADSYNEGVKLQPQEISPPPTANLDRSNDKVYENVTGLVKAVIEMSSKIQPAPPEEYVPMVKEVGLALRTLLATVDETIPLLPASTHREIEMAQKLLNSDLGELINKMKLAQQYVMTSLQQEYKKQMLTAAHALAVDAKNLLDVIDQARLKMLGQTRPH

[12] = test system: Fibrinogen (Alexa647-labelled); assay: Alexa647-fibrinogen binding to printed small molecules – biochemical, small-molecule microarray, 635/667 nm fluorescence, artefact control for SMM control-protein annotation, profiling panel (AID 1131); details: fibrinogen-A647 binding fluorescence, higher = more signal;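 further: z-score merges 667 nm fluorescence with per-spot signal-to-noise over triplicate slides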
[13] = biological target: Follistatin (Homo sapiens) (UniProt P19883); assay: FST protein binding to printed compounds – biochemical, small-molecule microarray, 635/667 nm fluorescence, primary screen (AID 1132); details: 635 nm fluorescence, higher = more signal
Sequence of Follistatin (Homo sapiens) (P19883 whole entry, looked up): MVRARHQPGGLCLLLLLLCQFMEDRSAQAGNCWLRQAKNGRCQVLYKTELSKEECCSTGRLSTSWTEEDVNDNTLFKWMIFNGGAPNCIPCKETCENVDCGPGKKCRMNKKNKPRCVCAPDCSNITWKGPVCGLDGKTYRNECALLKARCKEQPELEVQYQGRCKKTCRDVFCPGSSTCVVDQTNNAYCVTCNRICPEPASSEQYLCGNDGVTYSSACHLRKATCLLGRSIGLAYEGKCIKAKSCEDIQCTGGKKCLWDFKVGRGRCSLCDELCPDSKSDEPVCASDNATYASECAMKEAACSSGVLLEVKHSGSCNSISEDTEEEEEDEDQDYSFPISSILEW

[14] = biological target: Fibroblast growth factor 2 (Homo sapiens) (UniProt P09038); assay: basic fibroblast growth factor binding to printed compounds – biochemical, small-molecule microarray, 635/667 nm fluorescence, primary screen (AID 1133); details: FGF2, fluorescence 635/667, higher = more signal
Sequence of Fibroblast growth factor 2 (Homo sapiens) (P09038 whole entry, looked up): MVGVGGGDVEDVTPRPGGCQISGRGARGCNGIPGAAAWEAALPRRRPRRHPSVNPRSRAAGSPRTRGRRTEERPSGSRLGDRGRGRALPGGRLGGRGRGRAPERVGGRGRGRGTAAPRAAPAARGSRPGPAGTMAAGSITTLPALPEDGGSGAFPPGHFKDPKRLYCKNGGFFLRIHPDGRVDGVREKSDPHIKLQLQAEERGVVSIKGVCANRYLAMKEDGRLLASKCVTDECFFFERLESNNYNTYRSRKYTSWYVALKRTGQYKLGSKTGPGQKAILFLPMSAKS

[15] = JC-1 mitochondrial potential readout, lung cancer cells – cell-based, A549, JC-1 fluorescence, basal, 24 h, 100 nL, profiling panel (AID 1138); details: higher = more signal;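 further: A549 lung adenocarcinoma cells under basal conditions with no added stimulus; test concentration not given here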
Lefty1 = Lefty1 protein binding to printed compounds – biochemical, small-molecule microarray, 635/667 nm fluorescence, primary screen (AID 1139); details: fluorescence 635/667, higher = more signal
[16] = test system: wheat germ agglutinin (Triticum aestivum), Alexa647-labelled; assay: Alexa647-WGA lectin binding to printed small molecules – biochemical, small-molecule microarray, 635/667 nm fluorescence, artefact control for SMM control-protein annotation, profiling panel (AID 1140); details: WGA-A647 binding, 635 nm fluorescence, higher = more signal;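 further: score merges 667 nm feature emission with signal to noise over triplicate slides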
[17] = biological target: Luciferin 4-monooxygenase (Photinus pyralis) (UniProt P08659); assay: inhibition of purified Photinus pyralis luciferase – biochemical, luminescence, purified enzyme, 2006 set, primary screen (AID 1141); details: purified firefly luciferase, SteadyGlo luminescence, 30 min; higher = more signal, called active from +8 up or from −8 down;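 further: cell-free assay with purified firefly luciferase at 100 ng per well in PBS; test concentration not given here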
Sequence of Luciferin 4-monooxygenase (Photinus pyralis) (P08659 whole entry, looked up): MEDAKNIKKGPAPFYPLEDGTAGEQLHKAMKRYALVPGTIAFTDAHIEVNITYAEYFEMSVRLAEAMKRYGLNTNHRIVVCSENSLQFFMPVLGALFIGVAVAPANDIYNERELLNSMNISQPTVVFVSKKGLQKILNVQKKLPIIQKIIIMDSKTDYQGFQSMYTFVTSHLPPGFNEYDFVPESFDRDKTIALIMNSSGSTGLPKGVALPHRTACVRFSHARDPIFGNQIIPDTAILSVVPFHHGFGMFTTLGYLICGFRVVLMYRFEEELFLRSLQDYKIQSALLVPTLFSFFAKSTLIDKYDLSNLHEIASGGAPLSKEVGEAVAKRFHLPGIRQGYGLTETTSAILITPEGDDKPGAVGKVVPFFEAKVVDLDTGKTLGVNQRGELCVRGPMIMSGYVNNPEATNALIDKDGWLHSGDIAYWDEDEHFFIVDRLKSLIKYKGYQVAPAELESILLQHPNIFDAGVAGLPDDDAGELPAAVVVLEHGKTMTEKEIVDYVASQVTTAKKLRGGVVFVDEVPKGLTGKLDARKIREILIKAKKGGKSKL

| SMILES | composite z-score (Albumin (Bos taurus)) | composite Z-score [1] | composite z-score [2] | composite z-score [3] | composite z-score [4] | composite z-score [5] | composite z-score [6] | composite z-score (Sam68 (KHDRBS1)) | composite z-score [7] | composite z-score [8] | composite z-score [9] | composite z-score [10] | composite z-score [11] | composite z-score [12] | composite z-score [13] | composite z-score [14] | z-score [15] | composite z-score (Lefty1) | composite z-score [16] | z-score [17] |
| --- | --- | --- | --- | --- | --- | --- | --- | --- | --- | --- | --- | --- | --- | --- | --- | --- | --- | --- | --- | --- |
| C[N+](C)(C)CCCCNC(=O)[C@@H]1C[C@@H]2C(=O)NCC(=O)N2[C@@H]1c1cccc(OCCO)c1 | -0.656 | 0.617 (inactive) | 0.0297 | -0.19 | 0.434 | 2.15 | 1.27 | 0.781 | 1.29 | 1.14 | 2.59 | 1.15 | -0.421 | 0.78 | 1.49 | 1.94 | 1.87 | 1.6 | 1.02 | -1.9 (inactive) |
| C=C(C1=CCN(S(=O)(=O)c2ccc(C)cc2)C1)[C@@H](OC(C)=O)[C@@H]1CCCN1S(=O)(=O)c1ccccc1[N+](=O)[O-] | -1.41 | -0.0256 (inactive) | -0.127 | -0.194 | 0.139 | 0.586 | -0.273 | -0.339 | -0.486 | -1.53 | 0.0491 | 0.128 | 0.137 | -1.38 | -0.273 | -0.343 | 1.7 | -0.0118 | -1.42 | -1.35 (inactive) |
| COC(=O)c1c(CC[C@@H](CO)NC(=O)Nc2ccc(OC)cc2)oc(C(=O)Cc2ccccc2)c1C(=O)OC | 0.771 | 0.466 (inactive) | -0.004 | -0.0776 | 0.656 | 0.261 | 0.21 | 0.603 | 0.12 | 0.688 | -0.177 | 0.45 | -0.181 | 0.211 | 0.473 | 0.434 | 1.02 | 1.08 | 0.371 | -1.37 (inactive) |
| C=CCN1C(=O)[C@@]2(O[C@@H](CCO)[C@H]([Si](C)(C)c3ccc(OC)cc3)[C@H]2C)c2cc(N(C=O)c3ccccc3)ccc21 | 0.377 | 0.459 (inactive) | -0.0918 | -0.0895 | 0.246 | 0.396 | 0.222 | 0.807 | -0.332 | 0.67 | 1.03 | 0.721 | -0.115 | 0.373 | 0.203 | 0.0479 | -0.688 | 0.124 | 0.918 | -1.66 (inactive) |
| CC(C)(C)OC(=O)CC[C@@]12N=C(c3ccc(OCCCO)cc3)O[C@@H]1c1ccccc1N(Cc1ccccc1)C2=O | 0.0674 | 1.83 (inactive) | -0.122 | -0.0318 | 0.434 | 1.67 | 0.583 | 1.15 | 0.145 | 1.05 | 2.92 | 1 | 1.16 | 0.214 | 1.39 | 0.54 | 1.43 | 0.345 | 0.036 | -2.14 (inactive) |
| Cc1ccc(S[C@]2(C(=O)NCC(C)C)CC(=O)N(C(C)C)[C@@H]2c2ccc(CO)cc2)cc1 | -0.283 | 0.0333 (inactive) | -0.255 | -0.163 | 0.747 | 0.301 | -0.311 | -0.749 | -0.589 | -0.522 | -1.15 | 0.259 | -0.267 | -1.48 | 0.259 | 0.206 | 0.69 | -0.477 | -1.76 | -0.204 (inactive) |
| COc1ccc(/C=C/C(=O)c2cccc(OCC(=O)OC(C)(C)C)c2)cc1 | 0.396 | -0.0202 (inactive) | -0.176 | -0.133 | -0.0082 | 0.872 | 0.651 | 1.02 | -0.55 | 0.4 | 0.0179 | 0.67 | 0.168 | 0.158 | -0.708 | -0.453 | 1.57 | -0.51 | 0.248 | -2.64 (inactive) |
| C=CCNC(=O)[C@H]1[C@@H]2C(=O)O[C@@H](c3ccccc3)[C@@H](c3ccccc3)N2[C@@H](c2ccc(OCCO)cc2)[C@]12C(=O)Nc1ccc(C#CCCO)cc12 | 0.321 | 0.512 (inactive) | 0.116 | -0.13 | 0.394 | 1.86 | 0.725 | 1.14 | 0.089 | 0.783 | -0.0886 | 1.11 | 0.418 | 0.61 | 1.3 | 0.327 | 0.187 | 0.909 | 1.06 | -0.969 (inactive) |
| C=C(/C(=C/C[C@H](OC(C)=O)c1cccc(OCCO)c1)c1cc(C(=O)OC)ccc1OC)C(C)C | 0.103 | 0.307 (inactive) | -0.0918 | -0.126 | 0.38 | 0.866 | 0.172 | 0.177 | -0.767 | -0.319 | -0.604 | -0.389 | 0.445 | -0.624 | -0.288 | -0.0132 | 3.18 | -0.0603 | -0.907 | -1.84 (inactive) |
| C=C(COC)/C(=C/C[C@H](OC(C)=O)c1ccc(CO)o1)c1cnc2ccccc2c1 | 0.15 | 0.837 (inactive) | 0.116 | -0.11 | 0.969 | 1.25 | -0.105 | 1.29 | 1.14 | 1.09 | 1.28 | 1.17 | 0.284 | -0.0185 | 1.42 | 1.31 | 0.861 | 1.58 | 1.35 | -2.1 (inactive) |
| NC(=O)NCC#Cc1ccc2c(c1)[C@]1(C(=O)N2)[C@H](c2ccc(OCCO)cc2)N2[C@H](c3ccccc3)[C@H](c3ccccc3)OC(=O)[C@H]2[C@@H]1C(=O)Nc1nc2ccccc2s1 | -0.0355 | -0.883 (inactive) | -0.132 | -0.0629 | 0.0165 | 0.966 | 0.436 | -0.112 | 0.175 | 0.0806 | -0.609 | 0.123 | 0.0616 | 0.0886 | 0.923 | -0.292 | -2.17 | -0.609 | 0.244 | -2.15 (inactive) |
